# Measured values: PubChem BioAssay (Tox21)
# Inconclusive results are not listed. A call without a number means that no potency is given here. Activity calls are given as the source filed them. Calls come from the whole dose curve; as a rule, active = well fitted inhibition curve with a large enough effect in the signal ratio in the repeat runs (not every such curve was filed as active); inconclusive = weak or mixed curves, or effect the other way; inactive = no such curve, though single readings can be large or run the other way; the % refers to the signal ratio. Positions of bridges follow the written chain, without caps; N, C: chain ends. Non-standard residues stand in square brackets, D forms with d. Residues, ends and D or L forms follow the SMILES beside them. pGlu = O=C1CC[C@@H](C(=O)O)N1; Orn = NCCC[C@H](N)C(=O)O; Thz = O=C(O)[C@@H]1CSCN1; Mpa = O=C(O)CCS
# Biological target: Glucocorticoid receptor (Homo sapiens) (UniProt P04150)
# Assay: qHTS assay to identify small molecule antagonists of the glucocorticoid receptor (GR) signaling pathway (AID 720692)
# Conditions: GR-bla HeLa, beta-lactamase FRET ratio, dexamethasone-stimulated, 18 h; series mostly up to 58.5 µM
# Source text: U.S. Tox21 Program National Center for Advancing Translational Sciences [NCATS] NIH Chemical Genomics Center [NCGC] U.S. Environmental Protection Agency [EPA] National Institutes of Environmental Health Sciences [NIEHS] National Toxicology Program [NTP] U.S. Food and Drug Administration [FDA] Tox21 Assay Overview: The Glucocorticoid receptor (GR) is one of the members of the nuclear receptor family of ligand-dependent transcription factors. GR plays a critical role in carbohydrate, protein and lipid metabolisms and programmed cell death. CellSensor GR-bla HeLa cell line (Invitrogen) contains a beta-lactamase reporter gene under the control of the glucocorticoid response element stably integrated into HeLa cells, a cervical cancer cell line that expresses glucocorticoid receptor. The activation of the reporter gene under culture conditions can be detected by fluorescence intensity. This cell line has been used to screen the Tox21 10K compound library and to identify the compounds that inhibit the GR signaling.
# Tox21 Assay Protocol Summary: The GR-bla HeLa cells were dispensed at 1500 cells/5 ul/well in 1536-well black wall/clear bottom plates using a Multidrop Combi (ThermoFisher Scientific, Waltham, MA) dispenser. After the assay plates were incubated at a 37 C/5% CO2 incubator for 4 hours, 23 nL of compounds dissolved in DMSO, positive controls or DMSO only was transferred to the assay plate by a pintool station (Kalypsys, San Diego, CA), followed by addition of 1 uL of dexamethasone (5 nM, final concentration in the well). The plates were incubated at 37 C for 18 hours. After 1 uL of LiveBLAzerTM B/G FRET substrate was added using a Flying Reagent Dispenser (Aurora Discovery, San Diego, CA), the plates were incubated at room temperature for 2 hours, and fluorescence intensity was measured by an Envision plate reader (PerkinElmer, Shelton, CT).
# Potency is the fitted concentration of half-maximal effect.
# Glucocorticoid receptor (Homo sapiens), sequence (P04150 whole entry, looked up): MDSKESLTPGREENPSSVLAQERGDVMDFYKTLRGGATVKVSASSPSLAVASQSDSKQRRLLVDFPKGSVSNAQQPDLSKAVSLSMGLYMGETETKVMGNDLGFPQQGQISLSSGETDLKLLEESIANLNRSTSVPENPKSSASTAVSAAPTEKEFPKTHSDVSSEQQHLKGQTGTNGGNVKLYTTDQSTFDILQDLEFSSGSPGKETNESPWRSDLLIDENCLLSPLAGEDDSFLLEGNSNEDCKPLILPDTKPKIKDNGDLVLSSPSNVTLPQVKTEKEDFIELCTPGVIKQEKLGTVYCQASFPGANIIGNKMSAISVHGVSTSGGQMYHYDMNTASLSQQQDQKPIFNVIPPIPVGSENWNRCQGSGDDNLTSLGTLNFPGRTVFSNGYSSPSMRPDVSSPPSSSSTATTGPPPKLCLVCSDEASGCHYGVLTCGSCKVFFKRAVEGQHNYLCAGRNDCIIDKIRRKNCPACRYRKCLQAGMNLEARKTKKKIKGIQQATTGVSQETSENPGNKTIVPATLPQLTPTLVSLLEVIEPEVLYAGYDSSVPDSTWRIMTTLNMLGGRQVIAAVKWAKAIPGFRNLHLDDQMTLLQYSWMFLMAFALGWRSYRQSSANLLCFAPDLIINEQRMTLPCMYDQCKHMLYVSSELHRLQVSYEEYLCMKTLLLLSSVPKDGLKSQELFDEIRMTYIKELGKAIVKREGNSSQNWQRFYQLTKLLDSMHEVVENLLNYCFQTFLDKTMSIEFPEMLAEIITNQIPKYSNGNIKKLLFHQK
row,Compound,Potency
1,CCOC(=O)C1=C(COCCN)NC(C)=C(C(=O)OC)C1c1ccccc1Cl (stereo not given),inactive
2,CC(=O)O[C@H]1C(=O)[C@@]2(C)[C@H]([C@H](OC(=O)c3ccccc3)[C@]3(O)C[C@H](OC(=O)[C@H](O)[C@@H](NC(=O)c4ccccc4)c4ccccc4)C(C)=C1C3(C)C)[C@]1(OC(C)=O)CO[C@@H]1C[C@@H]2O,inactive
3,FC(F)(F)C(F)(F)C(F)(F)C(F)(F)C(F)(F)C(F)(F)F,inactive
4,CO/N=C(\C(=O)N[C@@H]1C(=O)N2C(C(=O)O)=C(CSc3nnnn3C)CS[C@H]12)c1csc(N)n1,inactive
5,CC[C@H](C)[C@@H]1NC(=O)[C@H](Cc2ccc(O)cc2)NC(=O)[C@@H](N)CSSC[C@@H](C(=O)N2CCC[C@H]2C(=O)N[C@@H](CC(C)C)C(=O)NCC(N)=O)NC(=O)[C@H](CC(N)=O)NC(=O)[C@H](CCC(N)=O)NC1=O,inactive
6,CC(=O)Nc1c(I)c(C(=O)O)c(I)c(N(C)C(C)=O)c1I,inactive
7,COC(=O)C1=C(C#N)NC(C)=C(C(=O)OC(C)C)C1c1cccc([N+](=O)[O-])c1 (stereo not given),19 µM (active)
8,O=S(=O)(O)c1cc(O)c2c(N=Nc3ccc(Nc4ccccc4)c4c(S(=O)(=O)O)cccc34)cc(S(=O)(=O)O)cc2c1,inactive
9,CN1c2c(nc(N)[nH]c2=O)NCC1CNc1ccc(C(=O)NC(CCC(=O)O)C(=O)O)cc1 (stereo not given),inactive
10,CC1CCC(NC(=O)N(CCCl)N=O)CC1 (stereo not given),inactive
11,O=C1CC[C@@H](C(=O)N2CSC[C@H]2C(=O)O)N1 ([pGlu]-[Thz]-OH),inactive
12,C=CCSSSCC=C,inactive
13,Cc1cc(C)c(NC(=O)C[C@H](CC(=O)O)c2cccc3ccccc23)c(C(=O)N2CCC3(CCCC3)CC2)c1,10.7 µM (active)
14,O=C(Cc1cccs1)N[C@@H]1C(=O)N2C(C(=O)[O-])=C(C[n+]3ccccc3)CS[C@H]12,inactive
15,CC1CS(=O)(=O)CCN1/N=C/c1ccc([N+](=O)[O-])o1 (stereo not given),inactive
16,CCCCC/C=C\CCC(=O)N[C@H]1[C@H](Oc2c3cc4cc2Oc2ccc(cc2Cl)[C@@H](O[C@@H]2O[C@H](CO)[C@@H](O)[C@H](O)[C@H]2NC(C)=O)[C@@H]2NC(=O)[C@H](NC(=O)[C@@H]4NC(=O)[C@H]4NC(=O)[C@@H](Cc5ccc(c(Cl)c5)O3)NC(=O)[C@H](N)c3ccc(O)c(c3)Oc3cc(O)cc4c3)c3ccc(O)c(c3)-c3c(O[C@H]4O[C@H](CO)[C@@H](O)[C@H](O)[C@@H]4O)cc(O)cc3[C@@H](C(=O)O)NC2=O)O[C@H](CO)[C@@H](O)[C@@H]1O,inactive
17,COC(=O)CC[C@H](N)C(=O)O,inactive
18,Cc1cccc(C)c1N(CCCc1cccnc1)C(=O)C(C)N (stereo not given),inactive
19,C/C1=C2N=C(/C=C3N=C(/C(C)=C4\[N-]C(C(CC(N)=O)C4(C)CCC(=O)NCC(C)OP(=O)([O-])OC4C(CO)OC(n5cnc6cc(C)c(C)cc65)C4O)C4(C)N=C1C(CCC(N)=O)C4(C)CC(N)=O)C(CCC(N)=O)C\3(C)C)C(CCC(N)=O)C/2(C)CC(N)=O.[CH3-].[Co+3] (stereo not given),inactive
20,NC(=O)C[C@@H](N)C(=O)O,inactive

row,Compound,Potency
1,O=C(Cn1c(=O)sc2ccc(Cl)cc21)N1CCN(CCO)CC1,inactive
2,Cc1c(N)nc(C(CC(N)=O)NCC(N)C(N)=O)nc1C(=O)NC(C(=O)NC(C)C(O)C(C)C(=O)NC(C(=O)NCCc1nc(-c2nc(C(=O)NCCCN[C@@H](C)c3ccccc3)cs2)cs1)C(C)O)C(O[C@@H]1O[C@@H](CO)[C@@H](O)[C@H](O)[C@@H]1O[C@H]1O[C@H](CO)[C@@H](O)[C@H](OC(N)=O)[C@@H]1O)c1cnc[nH]1 (stereo not given in full),inactive
3,COC(=O)C1=C(C)NC(C)=C(C(=O)O[C@H]2CCN(Cc3ccccc3)C2)[C@H]1c1cccc([N+](=O)[O-])c1,23.9 µM (active)
4,CCOc1ccc(C[C@H]2NC(=O)CCSSC[C@@H](C(=O)N3CCC[C@H]3C(=O)N[C@@H](CCCN)C(=O)NCC(N)=O)NC(=O)[C@H](CC(N)=O)NC(=O)[C@H]([C@@H](C)O)NC(=O)[C@H]([C@@H](C)CC)NC2=O)cc1 ([Mpa][dY](Et)ITNCP[Orn]G-NH2; disulfide 1-6),inactive
5,CC1(C)N=C(N)N=C(N)N1c1ccc(Cl)cc1,inactive
6,CS(=O)(=O)OCC(O)C(O)COS(C)(=O)=O (stereo not given),inactive
7,O=P(O)(O)C(O)(Cc1cnc2ccccn12)P(=O)(O)O,inactive
8,O=C1NCCN1c1ncc([N+](=O)[O-])s1,inactive
9,CC(=O)Oc1c(C)cc(OCC(O)CNC(C)C)c(C)c1C (stereo not given),inactive
10,COc1ccc(CNCC(O)COc2ccc3[nH]c(=O)ccc3c2)cc1OC (stereo not given),inactive
11,C[Se]CCC(N)C(=O)O (stereo not given),inactive
12,CC(=O)N=c1sc(S(N)(=O)=O)nn1C,inactive
13,CNCC(O)c1ccc(OC(=O)C(C)(C)C)c(OC(=O)C(C)(C)C)c1 (stereo not given),inactive
14,CO/N=C(\C(=O)N[C@@H]1C(=O)N2C(C(=O)O)=C(CSC(=O)c3ccco3)CS[C@H]12)c1csc(N)n1,inactive
15,CS(=O)(=O)OCCCNCCCOS(C)(=O)=O,inactive
16,O=P(O)(O)C(Sc1ccc(Cl)cc1)P(=O)(O)O,inactive
17,[O]=[Bi][O]C(=O)[O][Bi]=[O],inactive
18,N#Cc1ccc2c(c1)N(CCCN1CCC(O)CC1)c1ccccc1S2,inactive
19,CCCCCCCCCCCC(=O)OC[C@@H](O)C1OC[C@H](O)[C@H]1O (stereo not given in full),inactive
20,CC(C)CN(C[C@@H](OP(=O)(O)O)[C@H](Cc1ccccc1)NC(=O)O[C@H]1CCOC1)S(=O)(=O)c1ccc(N)cc1,inactive
